# “And” between values parts separate entries of the source, which are not always exact repeats. Equal values may be shown once.
# How the values were obtained:
# [1] = target: Death-associated protein kinase 1 (Homo sapiens) (UniProt P53355); conditions: at 1 µM;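 also: each value is a mean inhibition figure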
# [2] = target: T1, Serine/threonine-protein kinase DCLK2 (Homo sapiens) (UniProt Q8N568); conditions: at 0.1 µM
# T1 sequence (whole entry): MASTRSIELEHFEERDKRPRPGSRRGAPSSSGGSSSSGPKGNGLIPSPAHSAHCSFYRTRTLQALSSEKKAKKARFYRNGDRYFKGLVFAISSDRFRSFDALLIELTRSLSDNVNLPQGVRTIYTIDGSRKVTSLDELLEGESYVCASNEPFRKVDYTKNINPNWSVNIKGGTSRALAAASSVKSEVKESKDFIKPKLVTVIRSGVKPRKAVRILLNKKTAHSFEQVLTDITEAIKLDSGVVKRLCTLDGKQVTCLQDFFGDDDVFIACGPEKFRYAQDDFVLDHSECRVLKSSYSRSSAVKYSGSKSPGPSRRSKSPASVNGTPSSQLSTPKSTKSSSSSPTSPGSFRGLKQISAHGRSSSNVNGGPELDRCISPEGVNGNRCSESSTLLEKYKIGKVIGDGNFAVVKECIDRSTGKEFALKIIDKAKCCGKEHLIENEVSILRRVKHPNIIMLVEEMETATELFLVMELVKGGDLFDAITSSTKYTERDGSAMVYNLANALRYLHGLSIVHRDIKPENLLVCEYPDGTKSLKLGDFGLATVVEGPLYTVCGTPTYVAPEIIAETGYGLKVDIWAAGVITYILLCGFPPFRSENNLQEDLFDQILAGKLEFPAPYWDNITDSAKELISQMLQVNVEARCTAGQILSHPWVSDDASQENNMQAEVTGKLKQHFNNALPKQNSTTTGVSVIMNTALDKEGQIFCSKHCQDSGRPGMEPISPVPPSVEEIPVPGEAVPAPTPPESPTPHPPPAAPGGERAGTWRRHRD
# [3] = target: T1, Serine/threonine-protein kinase DCLK2 (Homo sapiens); conditions: at 1 µM
# [4] = target: MAP kinase-activated protein kinase 2 (Homo sapiens) (UniProt P49137); conditions: at 0.1 µM
# Chain of MAP kinase-activated protein kinase 2 (Homo sapiens) (P49137 whole entry, looked up): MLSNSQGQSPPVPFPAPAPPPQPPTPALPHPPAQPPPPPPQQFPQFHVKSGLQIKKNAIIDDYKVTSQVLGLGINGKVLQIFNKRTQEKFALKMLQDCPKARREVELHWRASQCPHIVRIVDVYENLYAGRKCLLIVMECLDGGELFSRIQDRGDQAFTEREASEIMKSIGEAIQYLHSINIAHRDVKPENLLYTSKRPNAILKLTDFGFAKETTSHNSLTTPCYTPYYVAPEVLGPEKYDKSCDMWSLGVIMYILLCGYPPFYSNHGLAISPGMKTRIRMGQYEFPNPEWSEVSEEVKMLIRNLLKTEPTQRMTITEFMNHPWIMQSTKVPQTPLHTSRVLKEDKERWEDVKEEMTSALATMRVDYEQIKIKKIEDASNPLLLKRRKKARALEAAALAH
# [5] = target: MAP kinase-activated protein kinase 2 (Homo sapiens) (UniProt P49137); conditions: at 1 µM
# [6] = target: MAP kinase-activated protein kinase 3 (Homo sapiens) (UniProt Q16644); conditions: at 0.1 µM
# Chain of MAP kinase-activated protein kinase 3 (Homo sapiens) (Q16644 whole entry, looked up): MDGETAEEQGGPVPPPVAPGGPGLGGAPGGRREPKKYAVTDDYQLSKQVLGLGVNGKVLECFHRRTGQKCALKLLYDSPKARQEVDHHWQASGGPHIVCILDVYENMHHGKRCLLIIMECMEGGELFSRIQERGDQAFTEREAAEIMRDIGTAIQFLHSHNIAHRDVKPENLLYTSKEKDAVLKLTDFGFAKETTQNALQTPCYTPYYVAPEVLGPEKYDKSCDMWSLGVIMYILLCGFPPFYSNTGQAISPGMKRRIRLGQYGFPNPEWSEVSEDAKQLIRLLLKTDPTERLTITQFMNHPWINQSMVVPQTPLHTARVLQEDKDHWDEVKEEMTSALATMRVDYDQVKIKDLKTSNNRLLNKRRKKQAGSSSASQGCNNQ
# [7] = target: MAP kinase-activated protein kinase 3 (Homo sapiens) (UniProt Q16644); conditions: at 1 µM
# [8] = target: Serine/threonine-protein kinase MARK1 (Homo sapiens) (UniProt Q9P0L2); conditions: at 0.1 µM
# Chain of Serine/threonine-protein kinase MARK1 (Homo sapiens) (Q9P0L2 whole entry, looked up): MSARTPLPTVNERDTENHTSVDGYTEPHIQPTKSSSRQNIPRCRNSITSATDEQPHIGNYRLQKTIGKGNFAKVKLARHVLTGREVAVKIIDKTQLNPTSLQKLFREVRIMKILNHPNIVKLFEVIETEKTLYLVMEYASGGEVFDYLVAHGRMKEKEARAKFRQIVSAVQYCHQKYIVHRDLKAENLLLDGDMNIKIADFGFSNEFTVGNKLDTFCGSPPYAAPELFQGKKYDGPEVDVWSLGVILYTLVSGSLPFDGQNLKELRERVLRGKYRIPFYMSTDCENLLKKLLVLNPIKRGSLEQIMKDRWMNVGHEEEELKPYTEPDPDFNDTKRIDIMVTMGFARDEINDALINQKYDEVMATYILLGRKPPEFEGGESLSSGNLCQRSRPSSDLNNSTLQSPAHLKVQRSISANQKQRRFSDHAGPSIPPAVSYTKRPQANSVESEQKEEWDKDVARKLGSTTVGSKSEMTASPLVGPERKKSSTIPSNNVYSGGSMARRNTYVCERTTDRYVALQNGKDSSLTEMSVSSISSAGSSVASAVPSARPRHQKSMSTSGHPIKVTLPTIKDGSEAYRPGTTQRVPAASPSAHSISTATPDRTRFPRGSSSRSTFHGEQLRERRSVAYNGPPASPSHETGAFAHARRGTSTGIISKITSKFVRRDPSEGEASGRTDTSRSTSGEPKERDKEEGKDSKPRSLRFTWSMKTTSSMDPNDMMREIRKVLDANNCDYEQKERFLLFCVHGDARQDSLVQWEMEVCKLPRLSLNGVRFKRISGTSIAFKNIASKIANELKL
# [9] = target: Serine/threonine-protein kinase MARK1 (Homo sapiens) (UniProt Q9P0L2); conditions: at 1 µM
# [10] = target: MAP/microtubule affinity-regulating kinase 3 (Homo sapiens) (UniProt P27448); conditions: at 0.1 µM;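 also: mean percent inhibition of MARK3 kinase activity, measured within the GSK PKIS screening panel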
# Chain of MAP/microtubule affinity-regulating kinase 3 (Homo sapiens) (P27448 whole entry, looked up): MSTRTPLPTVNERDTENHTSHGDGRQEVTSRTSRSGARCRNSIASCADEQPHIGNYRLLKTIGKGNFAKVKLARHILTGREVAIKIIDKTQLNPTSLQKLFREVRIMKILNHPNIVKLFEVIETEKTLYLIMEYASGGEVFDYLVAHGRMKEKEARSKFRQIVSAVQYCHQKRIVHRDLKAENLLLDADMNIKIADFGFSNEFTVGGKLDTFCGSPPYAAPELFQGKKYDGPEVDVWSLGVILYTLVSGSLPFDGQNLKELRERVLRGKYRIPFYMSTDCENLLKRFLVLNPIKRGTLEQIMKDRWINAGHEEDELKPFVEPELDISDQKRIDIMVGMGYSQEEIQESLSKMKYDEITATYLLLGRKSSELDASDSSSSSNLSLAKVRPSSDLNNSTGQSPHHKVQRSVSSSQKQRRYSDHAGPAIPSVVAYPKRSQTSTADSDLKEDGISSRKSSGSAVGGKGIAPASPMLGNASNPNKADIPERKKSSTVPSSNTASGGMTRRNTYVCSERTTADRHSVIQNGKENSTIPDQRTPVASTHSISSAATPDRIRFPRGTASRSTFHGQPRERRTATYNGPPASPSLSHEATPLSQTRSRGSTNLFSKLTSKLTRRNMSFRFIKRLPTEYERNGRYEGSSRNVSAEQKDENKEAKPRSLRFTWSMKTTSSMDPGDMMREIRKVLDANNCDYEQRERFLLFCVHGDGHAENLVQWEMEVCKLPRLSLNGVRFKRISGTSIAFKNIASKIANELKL
# Chain of Death-associated protein kinase 1 (Homo sapiens) (P53355 whole entry, looked up): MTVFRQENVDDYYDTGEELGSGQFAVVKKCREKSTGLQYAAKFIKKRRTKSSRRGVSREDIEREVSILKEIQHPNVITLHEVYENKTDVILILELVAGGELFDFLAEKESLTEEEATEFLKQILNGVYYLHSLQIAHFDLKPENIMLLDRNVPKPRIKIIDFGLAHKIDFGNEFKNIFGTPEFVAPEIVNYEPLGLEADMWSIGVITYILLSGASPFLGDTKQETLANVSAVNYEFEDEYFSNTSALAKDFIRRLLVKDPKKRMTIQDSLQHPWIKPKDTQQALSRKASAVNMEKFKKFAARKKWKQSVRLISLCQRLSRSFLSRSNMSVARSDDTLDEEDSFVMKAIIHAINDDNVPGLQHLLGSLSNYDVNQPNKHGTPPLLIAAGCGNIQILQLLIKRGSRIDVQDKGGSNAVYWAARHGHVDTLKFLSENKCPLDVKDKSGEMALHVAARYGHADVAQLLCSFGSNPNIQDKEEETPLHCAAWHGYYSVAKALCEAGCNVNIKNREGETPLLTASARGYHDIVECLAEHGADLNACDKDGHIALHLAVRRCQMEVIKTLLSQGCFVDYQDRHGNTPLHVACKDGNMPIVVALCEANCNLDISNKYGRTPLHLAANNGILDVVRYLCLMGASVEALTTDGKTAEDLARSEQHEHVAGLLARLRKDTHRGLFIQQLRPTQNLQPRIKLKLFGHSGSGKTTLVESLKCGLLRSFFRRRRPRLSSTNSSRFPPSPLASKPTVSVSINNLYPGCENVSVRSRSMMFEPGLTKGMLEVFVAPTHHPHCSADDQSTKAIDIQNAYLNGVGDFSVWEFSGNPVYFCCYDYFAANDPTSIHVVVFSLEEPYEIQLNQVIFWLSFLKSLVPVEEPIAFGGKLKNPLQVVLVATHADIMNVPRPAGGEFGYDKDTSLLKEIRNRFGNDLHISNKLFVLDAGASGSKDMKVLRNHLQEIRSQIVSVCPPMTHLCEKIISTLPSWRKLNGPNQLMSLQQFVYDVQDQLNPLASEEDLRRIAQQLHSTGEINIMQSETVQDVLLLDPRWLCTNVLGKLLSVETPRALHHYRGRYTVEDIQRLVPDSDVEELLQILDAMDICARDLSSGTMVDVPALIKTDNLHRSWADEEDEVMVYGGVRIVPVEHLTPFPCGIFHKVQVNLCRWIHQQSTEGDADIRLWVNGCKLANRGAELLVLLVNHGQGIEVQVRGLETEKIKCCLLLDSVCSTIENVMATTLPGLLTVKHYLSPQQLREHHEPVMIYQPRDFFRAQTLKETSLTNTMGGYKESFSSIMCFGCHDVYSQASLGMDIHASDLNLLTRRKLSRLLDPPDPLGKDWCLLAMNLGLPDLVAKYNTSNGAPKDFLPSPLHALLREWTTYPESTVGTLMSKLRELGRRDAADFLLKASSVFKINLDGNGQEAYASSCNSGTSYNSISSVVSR
Structure (SMILES),inhibition [1],inhibition [2],inhibition [3],inhibition [4],inhibition [5],inhibition [6],inhibition [7],inhibition [8],inhibition [9],inhibition [10]
Fc1ccc(Nc2nccc(-c3c(-c4ccc(C(F)(F)F)cc4)nn4ncccc34)n2)cc1F,4.85%,1.36%,0.53%,1.35%,0.53%,1.82%,4.65%,3.43%,4.46%,3.28%
CNC(=O)c1ncccc1Nc1nc(Nc2cc3c(cc2OC)CCCN3C(=O)CN(C)C)nc2[nH]ccc12,7.57%,1.66%,3.04%,2.23%,1.51%,3.6%,2.72%,4.87%,6.32%,5.9%
NS(=O)(=O)c1ccc(N/N=C2\C(=O)Nc3cccc(CCc4ccncc4)c32)cc1,-1.65%,-0.47%,-0.08%,-0.02%,-0.84%,0.82%,0.37%,2.29%,5.9%,1.2%
CS(=O)(=O)Nc1ccc(-c2ccc3c(NC(=O)C4CC4)n[nH]c3c2)cc1,4.64%,1.42%,1.42%,1.53%,1.14%,3.27%,3.44%,2.32%,2.73%,3.47%
CS(=O)(=O)Nc1ccc(-c2cc(-c3ccccc3)cc(C(N)=O)c2N)cc1,1.38%,-0.48%,1.02%,1.59%,1.42%,0.37%,2.22%,0.39%,1.47%,-0.54%
Nc1nccc(-c2c(-c3ccc(F)cc3)ncn2C2CCNCC2)n1,-3.07% and -0.77%,1.18% and 0.52%,-2.79% and 3.76%,-1.56% and -0.23%,-1.96% and -0.84%,27.6% and 29.5%,34.1% and 34.6%,-0.83% and 1.71%,-0.5% and 1.51%,-0.05% and -0.2%
CN1CCC(n2cnc(-c3ccc(F)cc3)c2-c2ccnc(NCCO)n2)CC1,5.18%,1.63%,0.48%,2.06%,2.43%,27.6%,37.2%,3.31%,7.7%,4.03%
O=C(Nc1n[nH]c2nnc(-c3cccnc3)cc12)C1CC1,-2.01%,-0.69%,-0.41%,-0.72%,-0.2%,0.08%,-0.37%,-0.14%,0.29%,0.23%
NC(=O)c1ccc2c(-c3ccnc(NCCCO)n3)c(-c3ccc(F)cc3)nn2c1,15.1%,1.81%,1.24%,5.03%,5.02%,39.7%,43.4%,4.33%,4.69%,4.33%
CC1=C(C(=O)Nc2ccc3[nH]ncc3c2)C(c2ccc(F)cc2)N=C(c2ccc(C(F)(F)F)nc2)N1 (stereo not given),0.67%,-2.05%,4.18%,1.36%,0.33%,1.46%,3.59%,1.66%,4.38%,1.04%
COc1cccc(-n2ncc3c(N/N=C/c4ccc(C(=O)NCCN(C)C)cc4)ncnc32)c1,4.78%,1.42%,0.78%,0.79%,1.08%,1.89%,4.06%,4.25%,16.7%,4.78%
COc1ccc(-c2nn3ncccc3c2-c2ccnc(Nc3ccc(F)c(F)c3)n2)cc1,6.8%,1.7%,0.5%,2.31%,2.82%,16.8%,32.5%,4.53%,8.38%,4.11%
c1cnn2ncc(-c3ccnc(NCCCN4CCOCC4)n3)c2c1,-0.07%,1.46%,1.43%,1.81%,2.19%,4.59%,4.86%,1.78%,5.05%,2.58%
O=C1Nc2ccccc2/C1=C1\CCc2cc(O)ccc21,-2.93%,2.55%,0.84%,-0.94%,-0.15%,-1.04%,-1.15%,8.64%,33.8%,7.19%
COc1cc(N2CCN(C(C)C)CC2)ccc1Nc1nc(Nc2cccc3ncccc23)c2cc[nH]c2n1,-1.59%,-1.36%,-0.27%,-0.17%,-0.87%,-0.09%,0.19%,0.48%,2.18%,0.2%
Cc1cc(O)cc(C)c1/C=C/c1cncc(C(=O)OC(C)(C)C)c1,1.3%,4.19%,6.15%,1.72%,1%,1.97%,2.47%,2.3%,2.93%,2.5%

Structure (SMILES),inhibition [1],inhibition [2],inhibition [3],inhibition [4],inhibition [5],inhibition [6],inhibition [7],inhibition [8],inhibition [9],inhibition [10]
COc1cc(N2CCN(C(C)C)CC2)ccc1Nc1nc(Nc2cccc(F)c2C(=O)O)c2cc[nH]c2n1,2.32%,0.91%,1.63%,2.14%,1.32%,4.39%,4.68%,3.19%,8.61%,4.95%
O=C(O[C@H]1CN[C@H](C#Cc2cc3ncnc(Nc4ccc(OCc5cccc(F)c5)c(Cl)c4)c3s2)C1)N1CCOCC1,-0.32%,0.93%,0.57%,-0.11%,0.31%,-0.64%,-0.5%,6.71%,5.07%,1.14%
N#Cc1cccc(Nc2ncc(-c3ccccc3)o2)c1,2.82%,-0.77%,0.28%,0.9%,1.11%,-0.02%,2.79%,1.98%,5.43%,-0.93%
CCOc1ccc2c(-c3ccnc(Nc4cc(OC)cc(C(F)(F)F)c4)n3)cnn2n1,1.23%,-0.5%,4.41%,0.58%,-0.09%,0.28%,-1.31%,-0.04%,2.77%,-1.2%
CCS(=O)(=O)c1ccc(OC)c(Nc2ncc(-c3cccc(C(C)=O)c3)o2)c1,3.26%,-0.25%,-0.78%,2.19%,1.71%,3%,3.61%,1.61%,3.04%,0.57%
Nc1nonc1-c1nc2cnccc2n1C1CC1,4% and -1.82%,1.88% and -0.85%,3.6% and -3.51%,1.36% and 1.4%,1.45% and 0.82%,5.15% and 2.54%,6.05% and 1.43%,6.69% and 4.73%,23.2% and 20.6%,7.63% and 5.91%
COc1cccc(Nc2nccc(-c3cnn4ncccc34)n2)c1,0.16%,-2.05%,2.73%,1.39%,-0.06%,2.8%,2.89%,4.15%,27.7%,4.03%
Cc1c2ccc(N(C)c3ccnc(Nc4cccc(S(N)(=O)=O)c4)n3)cc2nn1C,3.66%,-2.02%,-1.83%,2.01%,1.4%,3.68%,4.05%,4.13%,7.61%,5.31%
CCS(=O)(=O)c1ccc(OC)c(Nc2ncc(-c3cccc(F)c3)o2)c1,7%,1.71%,1.48%,2.52%,3.2%,7.02%,7.04%,1.75%,4.44%,3.77%
N#Cc1ccc2c(-c3ccnc(NC4CC4)n3)c(-c3ccc(F)cc3)nn2c1,0.06%,-0.01%,1.17%,0.5%,-0.23%,32.7%,35.1%,0.42%,1.08%,2.94%
CN(C)CCNC(=O)Nc1ccc(N(C)c2ccnc(Nc3ccc(CS(C)(=O)=O)cc3)n2)cc1,4.89%,2.39%,1.2%,1.53%,1.45%,2.22%,2.99%,4.47%,9.32%,6.51%
CS(=O)(=O)CCNCc1ccoc1-c1ccc2ncnc(Nc3ccc(OCc4ccccc4)cc3)c2c1,-0.75%,-1.49%,-0.03%,-0.61%,-0.91%,0.57%,0.18%,-0.89%,1.23%,-2.66%
O=C(O[C@H]1CN[C@H](C#Cc2cc3ncnc(Nc4ccc5c(cnn5Cc5ccccc5)c4)c3s2)C1)N1CCOCC1,-1.55%,-2.27%,-1.86%,-0.79%,-0.97%,0%,-0.37%,0.33%,3.97%,-1.73%
CN1CCC(C(=O)Nc2n[nH]c3nc(-c4ccc(O)cc4)c(Br)cc23)CC1,2.5% and 1.28%,-1.57% and -0.96%,5.44% and 10.2%,1.56% and -0.15%,1.12%,2.88% and 0.82%,2.79% and 1.9%,3.54% and -0.23%,8.58% and 1.5%,-0.22% and -0.59%
Fc1cccc(COc2ccc(Nc3ncncc3C#Cc3ccccc3)cc2Cl)c1,5.6%,1.92%,-0.09%,2.63%,2.47%,4.72%,6.08%,4.09%,5.61%,4.58%

# Source: ChEMBL document CHEMBL1961873, “Compounds: GSK PKIS; Assays: Nanosyn kinase panel” (2012)
